We go through 28 molecules from PubChem BioAssay (NCATS).

Inconclusive results are not listed. Values without a mark were called inactive. Calls of active or inactive are those of the source. The call rests on the fitted dose curve; in most records, active means well fitted inhibition curve with a large enough effect; inconclusive means small, poorly fitted or top-dose-only effect; inactive means flat fitted curve, though single readings scatter.
On the % scale 0 is the no-effect control and ±100 the full control effect; potency means the concentration at half of the fitted maximal effect.

In one assay the test system is NIH3T3. In words: qHTS assay to identify novel small-molecules to repurpose for Merkel cell carcinoma treatment (AID 1296009). Further: nearly all actives have a fitted effect of over 60% in size. Particulars: MCC and control cell lines, CellTiter-Glo viability, 72 h; at 44.8 µM (top of the series) unless noted. In outline:
(§1)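 CellTiter-Glo luminescence after 72 hr compound exposure at 37 degree celsius gave cell viability. Libraries NPC and MIPE were run as 8- and 11-point dose responses; RLUs normalized to DMSO (negative) and no-cell (cytotoxicity) controls.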
A general note: qHTS replaces the single test concentration by a dilution series.
As to `O=C(O)c1cc(-c2ccccc2)nc2ccccc12`, the call was inactive.

In the case of `OC[C@@H](O)[C@H](O)[C@H](O)[C@@H](O)CO`, the result was inactive.

As to `O=C(O)CCc1nc(-c2ccccc2)c(-c2ccccc2)o1`, the outcome was inactive.

For the molecule `COc1ccccc1N1CCN(CCCNc2cc(=O)n(C)c(=O)n2C)CC1`, the molecule was classed as inactive.

Consider `CC(C)C(=O)Oc1ccc(CO)cc1[C@H](CCN(C(C)C)C(C)C)c1ccccc1`, for which the molecule was classed as inactive.

Consider `CCN(CC)CCNC(=O)c1ccc(N)cc1`, for which the molecule was called inactive.

Regarding `CC(C)(C)c1cc(C(=O)O)c(NC(=O)Nc2ccc3[nH]ncc3c2)s1`, the result was inactive.

For `O=C(O)c1ccccc1C(=O)Nc1ccc(-c2ccccc2)cc1`, the molecule was classed as inactive.

For `CN(C)CCC(c1ccccc1)c1ccccn1` (stereo unspecified), the call was inactive.

With `COC(=O)[C@@H]1[C@H]2C[C@H]3c4[nH]c5ccccc5c4CCN3C[C@@H]2CC[C@@H]1O`, the result was inactive.

In the case of `CCOC(=O)C1=C(N)Oc2ccc(Br)cc2C1C(C#N)C(=O)OCC` (stereo unspecified), the call was inactive.

As to `Cc1ccc(Nc2cc(-c3cccc(N4C(=O)c5ccccc5C4=O)c3)ncn2)cc1NS(C)(=O)=O`, the outcome was inactive.

For `CC(C)[C@H](CO)Nc1nc(Nc2ccc(C(=O)O)c(Cl)c2)c2ncn(C(C)C)c2n1`, the outcome is “inactive [at 17.4 µM]”.

On to `CCCNC(=O)NS(=O)(=O)c1ccc(Cl)cc1`, for which the outcome was inactive.

The test system of the next assay is UISO. Described as above. Particulars: MCC and control cell lines, CellTiter-Glo viability, 72 h; series mostly up to 46 µM; activity change, negative = cytotoxicity: at the top concentration. In outline: as §1
(In general: In ATP-based viability assays light output follows the ATP content of the culture.)
For the molecule `O=C(O)c1cc(-c2ccccc2)nc2ccccc12`, the Potency result is “inactive”.

Turning to `OC[C@@H](O)[C@H](O)[C@H](O)[C@@H](O)CO`, the Potency result is “inactive”.

Consider `O=C(NC1CCOCC1)c1ccc(-c2cc(-c3cn[nH]c3-c3ccccn3)ccn2)cc1`, for which the “activity change, negative = cytotoxicity” value was 20.6%.

In the case of `CCN1CCC[C@H]1CNC(=O)c1cc(S(N)(=O)=O)ccc1OC`, the “activity change, negative = cytotoxicity” value is 18.7%.

Turning to `O=C(O)Cc1cccc2ccccc12`, the Potency result is “inactive”.

Consider `C[C@@H](O)[C@H]1C(=O)N2C(C(=O)O)=C(S[C@@H]3CN[C@H](C(=O)N(C)C)C3)[C@H](C)[C@H]12`, for which the Potency entry is “inactive”.

On to `CC(=O)CCCCn1c(=O)c2c(ncn2C)n(C)c1=O`, for which the “activity change, negative = cytotoxicity” value is 24.2%.

Regarding `O=C(CCN1CCN(C(=O)OCc2cc(Cl)cc(Cl)c2)CC1)c1ccc2[nH]c(=O)oc2c1`, the “activity change, negative = cytotoxicity” value is -3.32%.

In the case of `COc1ncc(-c2ccc3nccc(-c4ccnnc4)c3c2)cc1NS(=O)(=O)c1ccc(F)cc1F`, the Potency was 0.0235 µM (active).

On to `O=C(O)CCc1nc(-c2ccccc2)c(-c2ccccc2)o1`, for which the “activity change, negative = cytotoxicity” value is -5.82%.

With `CNC(=O)c1ccc2cc(C3(O)CCn4cncc43)ccc2c1` (stereo unspecified), the “activity change, negative = cytotoxicity” value was -2.83%.

For `COc1ccccc1N1CCN(CCCNc2cc(=O)n(C)c(=O)n2C)CC1`, the “activity change, negative = cytotoxicity” value is 16%.

Regarding `CS(=O)c1ccc(-c2nc(-c3ccc(F)cc3)c(-c3ccncc3)[nH]2)cc1` (stereo unspecified), the “activity change, negative = cytotoxicity” value is -23.2% [at 92.7 µM].

Take `CC(C)C(=O)Oc1ccc(CO)cc1[C@H](CCN(C(C)C)C(C)C)c1ccccc1`: the “activity change, negative = cytotoxicity” value was -8.71%.

`Cc1cnc(C(=O)O)c[n+]1[O-]`: the “activity change, negative = cytotoxicity” value was 1.74%.

With `CC[C@]1(O)C[C@@H]2CN(CCc3c([nH]c4ccccc34)[C@@](C(=O)OC)(c3cc4c(cc3OC)N(C)[C@H]3[C@@](O)(C(=O)OC)[C@H](OC(C)=O)[C@]5(CC)C=CCN6CC[C@]43[C@@H]65)C2)C1`, the Potency was 0.237 µM (active).

With `COc1ccc2cc(-c3nc(-c4ccc(S(C)=O)cc4)[nH]c3-c3ccncc3)ccc2c1` (stereo unspecified), the “activity change, negative = cytotoxicity” value is -0.82%.

For `CCN(CC)CCNC(=O)c1ccc(N)cc1`, the “activity change, negative = cytotoxicity” value was 15.6%.

For the molecule `CC(C)(C)c1cc(C(=O)O)c(NC(=O)Nc2ccc3[nH]ncc3c2)s1`, the “activity change, negative = cytotoxicity” value was -21.8%.

`COc1ccc2c(Oc3ccc(NC(=O)c4c(C)n(CC(C)(C)O)n(-c5ccccc5)c4=O)nc3)ccnc2c1`: the “activity change, negative = cytotoxicity” value was -15.7%.

For `O=C(O)c1ccccc1C(=O)Nc1ccc(-c2ccccc2)cc1`, the “activity change, negative = cytotoxicity” value was -1.75%.

Take `CN(C)CCC(c1ccccc1)c1ccccn1` (stereo unspecified): the “activity change, negative = cytotoxicity” value was 10.5%.

`COC(=O)[C@@H]1[C@H]2C[C@H]3c4[nH]c5ccccc5c4CCN3C[C@@H]2CC[C@@H]1O`: the “activity change, negative = cytotoxicity” value is 19.3%.

Turning to `Cc1ccccc1C(C(=O)NC1CCCCC1)N(C(=O)Cn1ccnc1C)c1cccc(F)c1` (stereo unspecified), the “activity change, negative = cytotoxicity” value was 5.51%.

Regarding `CCOC(=O)C1=C(N)Oc2ccc(Br)cc2C1C(C#N)C(=O)OCC` (stereo unspecified), the “activity change, negative = cytotoxicity” value is -5.39%.

Consider `Cc1ccc(Nc2cc(-c3cccc(N4C(=O)c5ccccc5C4=O)c3)ncn2)cc1NS(C)(=O)=O`, for which the “activity change, negative = cytotoxicity” value was -26.2%.

Consider `CCCNC(=O)NS(=O)(=O)c1ccc(Cl)cc1`, for which the “activity change, negative = cytotoxicity” value is 3.61%.
